From the supplement of paper PMC11732987, “Enantioselective OTUD7B fragment discovery through chemoproteomics screening and high-throughput optimisation” (Communications Chemistry, 2025)
A number with no mark means an inactive call.

Tests used:
Experiment in all cases: log2 ratio of Biotin-Ahx-Ub-VS probe labelling (fragment/DMSO); higher = less target engagement (more negative = stronger competition), active = hit call of the paper (q ≤ 0.05, log2 ratio ≤ -1)
Settings in all cases: compound concentration: 200 uM; treatment time: 3 h
USP16 = USP16 (UniProt Q9Y5T5)
Chain of USP16 (Q9Y5T5 whole entry, looked up, the tested form may be a part): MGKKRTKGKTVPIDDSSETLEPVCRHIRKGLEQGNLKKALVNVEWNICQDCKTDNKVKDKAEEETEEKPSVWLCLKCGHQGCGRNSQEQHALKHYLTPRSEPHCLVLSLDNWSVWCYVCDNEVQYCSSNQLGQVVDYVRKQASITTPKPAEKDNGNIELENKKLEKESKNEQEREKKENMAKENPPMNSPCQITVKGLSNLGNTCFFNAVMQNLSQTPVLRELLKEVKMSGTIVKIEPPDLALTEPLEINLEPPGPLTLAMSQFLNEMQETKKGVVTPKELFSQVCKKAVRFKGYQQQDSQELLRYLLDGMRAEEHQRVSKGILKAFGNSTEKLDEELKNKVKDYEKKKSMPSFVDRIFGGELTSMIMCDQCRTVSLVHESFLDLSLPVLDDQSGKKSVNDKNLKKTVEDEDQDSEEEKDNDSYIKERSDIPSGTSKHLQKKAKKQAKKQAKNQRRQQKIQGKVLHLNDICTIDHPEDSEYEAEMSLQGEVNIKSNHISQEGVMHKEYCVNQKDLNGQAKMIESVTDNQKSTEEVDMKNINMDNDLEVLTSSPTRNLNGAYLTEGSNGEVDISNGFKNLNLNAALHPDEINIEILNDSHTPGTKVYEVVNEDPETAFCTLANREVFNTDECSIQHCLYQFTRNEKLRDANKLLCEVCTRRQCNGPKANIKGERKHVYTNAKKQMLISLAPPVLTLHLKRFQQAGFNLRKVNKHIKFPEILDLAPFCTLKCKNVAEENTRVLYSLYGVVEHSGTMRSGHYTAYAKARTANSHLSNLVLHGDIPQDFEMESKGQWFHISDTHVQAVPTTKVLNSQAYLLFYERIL
Method in brief: (§1)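 Labelled DUBs from HEK293T lysate were NeutrAvidin-enriched, digested with LysC and trypsin, and run by diaPASEF LC-MS/MS. Before that, each 495 µg sample in Tris/CHAPS/IGEPAL buffer with protease inhibitors was treated in triplicate with fragment at 200 µM or vehicle for 3 h, then with Biotin-Ahx-Ub-VS at 0.5 µM final for 1 h. Values are average log2 ratios of fragment over vehicle by unpaired t-test, based on global-median-normalised Spectronaut label-free quantities from proteins with ≥2 unique peptides.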

USP19 = target: T1, USP19 (UniProt O94966)
T1 sequence (whole entry): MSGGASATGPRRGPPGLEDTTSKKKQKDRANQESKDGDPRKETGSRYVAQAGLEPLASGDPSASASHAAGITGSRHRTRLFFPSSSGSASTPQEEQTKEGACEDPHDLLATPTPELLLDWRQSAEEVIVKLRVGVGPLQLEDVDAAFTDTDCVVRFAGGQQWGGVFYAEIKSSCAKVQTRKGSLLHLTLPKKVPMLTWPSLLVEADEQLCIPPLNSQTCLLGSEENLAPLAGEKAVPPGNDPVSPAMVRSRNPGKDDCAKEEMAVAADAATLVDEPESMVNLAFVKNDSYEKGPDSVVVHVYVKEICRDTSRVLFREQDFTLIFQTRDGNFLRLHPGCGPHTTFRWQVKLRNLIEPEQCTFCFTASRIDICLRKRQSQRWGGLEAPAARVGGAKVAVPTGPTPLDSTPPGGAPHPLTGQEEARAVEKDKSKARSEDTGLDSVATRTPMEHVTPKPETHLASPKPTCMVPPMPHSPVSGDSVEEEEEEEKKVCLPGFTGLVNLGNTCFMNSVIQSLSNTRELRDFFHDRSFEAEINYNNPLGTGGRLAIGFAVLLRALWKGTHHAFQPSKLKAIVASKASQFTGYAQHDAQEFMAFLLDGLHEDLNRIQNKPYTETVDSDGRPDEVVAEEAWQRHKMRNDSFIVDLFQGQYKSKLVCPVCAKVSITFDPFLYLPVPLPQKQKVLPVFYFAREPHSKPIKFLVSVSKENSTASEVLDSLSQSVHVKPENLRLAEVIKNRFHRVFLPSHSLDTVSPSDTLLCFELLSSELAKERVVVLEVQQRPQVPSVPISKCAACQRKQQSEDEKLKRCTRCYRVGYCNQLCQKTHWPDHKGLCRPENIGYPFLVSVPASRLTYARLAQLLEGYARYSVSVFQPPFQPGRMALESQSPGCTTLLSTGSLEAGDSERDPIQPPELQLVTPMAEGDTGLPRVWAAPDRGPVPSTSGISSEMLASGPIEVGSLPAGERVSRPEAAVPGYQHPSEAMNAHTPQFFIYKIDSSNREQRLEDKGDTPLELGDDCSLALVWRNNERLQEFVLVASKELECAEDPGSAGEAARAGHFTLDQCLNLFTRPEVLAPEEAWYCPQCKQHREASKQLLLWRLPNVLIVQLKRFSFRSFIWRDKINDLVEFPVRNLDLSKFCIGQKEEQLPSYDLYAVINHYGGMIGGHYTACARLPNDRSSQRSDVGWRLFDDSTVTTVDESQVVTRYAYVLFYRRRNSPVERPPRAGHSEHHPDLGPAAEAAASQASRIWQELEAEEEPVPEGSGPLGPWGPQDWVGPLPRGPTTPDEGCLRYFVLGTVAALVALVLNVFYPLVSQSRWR
Method in brief: as §1

USP24 = USP24 (UniProt Q9UPU5)
Chain of USP24 (Q9UPU5 whole entry): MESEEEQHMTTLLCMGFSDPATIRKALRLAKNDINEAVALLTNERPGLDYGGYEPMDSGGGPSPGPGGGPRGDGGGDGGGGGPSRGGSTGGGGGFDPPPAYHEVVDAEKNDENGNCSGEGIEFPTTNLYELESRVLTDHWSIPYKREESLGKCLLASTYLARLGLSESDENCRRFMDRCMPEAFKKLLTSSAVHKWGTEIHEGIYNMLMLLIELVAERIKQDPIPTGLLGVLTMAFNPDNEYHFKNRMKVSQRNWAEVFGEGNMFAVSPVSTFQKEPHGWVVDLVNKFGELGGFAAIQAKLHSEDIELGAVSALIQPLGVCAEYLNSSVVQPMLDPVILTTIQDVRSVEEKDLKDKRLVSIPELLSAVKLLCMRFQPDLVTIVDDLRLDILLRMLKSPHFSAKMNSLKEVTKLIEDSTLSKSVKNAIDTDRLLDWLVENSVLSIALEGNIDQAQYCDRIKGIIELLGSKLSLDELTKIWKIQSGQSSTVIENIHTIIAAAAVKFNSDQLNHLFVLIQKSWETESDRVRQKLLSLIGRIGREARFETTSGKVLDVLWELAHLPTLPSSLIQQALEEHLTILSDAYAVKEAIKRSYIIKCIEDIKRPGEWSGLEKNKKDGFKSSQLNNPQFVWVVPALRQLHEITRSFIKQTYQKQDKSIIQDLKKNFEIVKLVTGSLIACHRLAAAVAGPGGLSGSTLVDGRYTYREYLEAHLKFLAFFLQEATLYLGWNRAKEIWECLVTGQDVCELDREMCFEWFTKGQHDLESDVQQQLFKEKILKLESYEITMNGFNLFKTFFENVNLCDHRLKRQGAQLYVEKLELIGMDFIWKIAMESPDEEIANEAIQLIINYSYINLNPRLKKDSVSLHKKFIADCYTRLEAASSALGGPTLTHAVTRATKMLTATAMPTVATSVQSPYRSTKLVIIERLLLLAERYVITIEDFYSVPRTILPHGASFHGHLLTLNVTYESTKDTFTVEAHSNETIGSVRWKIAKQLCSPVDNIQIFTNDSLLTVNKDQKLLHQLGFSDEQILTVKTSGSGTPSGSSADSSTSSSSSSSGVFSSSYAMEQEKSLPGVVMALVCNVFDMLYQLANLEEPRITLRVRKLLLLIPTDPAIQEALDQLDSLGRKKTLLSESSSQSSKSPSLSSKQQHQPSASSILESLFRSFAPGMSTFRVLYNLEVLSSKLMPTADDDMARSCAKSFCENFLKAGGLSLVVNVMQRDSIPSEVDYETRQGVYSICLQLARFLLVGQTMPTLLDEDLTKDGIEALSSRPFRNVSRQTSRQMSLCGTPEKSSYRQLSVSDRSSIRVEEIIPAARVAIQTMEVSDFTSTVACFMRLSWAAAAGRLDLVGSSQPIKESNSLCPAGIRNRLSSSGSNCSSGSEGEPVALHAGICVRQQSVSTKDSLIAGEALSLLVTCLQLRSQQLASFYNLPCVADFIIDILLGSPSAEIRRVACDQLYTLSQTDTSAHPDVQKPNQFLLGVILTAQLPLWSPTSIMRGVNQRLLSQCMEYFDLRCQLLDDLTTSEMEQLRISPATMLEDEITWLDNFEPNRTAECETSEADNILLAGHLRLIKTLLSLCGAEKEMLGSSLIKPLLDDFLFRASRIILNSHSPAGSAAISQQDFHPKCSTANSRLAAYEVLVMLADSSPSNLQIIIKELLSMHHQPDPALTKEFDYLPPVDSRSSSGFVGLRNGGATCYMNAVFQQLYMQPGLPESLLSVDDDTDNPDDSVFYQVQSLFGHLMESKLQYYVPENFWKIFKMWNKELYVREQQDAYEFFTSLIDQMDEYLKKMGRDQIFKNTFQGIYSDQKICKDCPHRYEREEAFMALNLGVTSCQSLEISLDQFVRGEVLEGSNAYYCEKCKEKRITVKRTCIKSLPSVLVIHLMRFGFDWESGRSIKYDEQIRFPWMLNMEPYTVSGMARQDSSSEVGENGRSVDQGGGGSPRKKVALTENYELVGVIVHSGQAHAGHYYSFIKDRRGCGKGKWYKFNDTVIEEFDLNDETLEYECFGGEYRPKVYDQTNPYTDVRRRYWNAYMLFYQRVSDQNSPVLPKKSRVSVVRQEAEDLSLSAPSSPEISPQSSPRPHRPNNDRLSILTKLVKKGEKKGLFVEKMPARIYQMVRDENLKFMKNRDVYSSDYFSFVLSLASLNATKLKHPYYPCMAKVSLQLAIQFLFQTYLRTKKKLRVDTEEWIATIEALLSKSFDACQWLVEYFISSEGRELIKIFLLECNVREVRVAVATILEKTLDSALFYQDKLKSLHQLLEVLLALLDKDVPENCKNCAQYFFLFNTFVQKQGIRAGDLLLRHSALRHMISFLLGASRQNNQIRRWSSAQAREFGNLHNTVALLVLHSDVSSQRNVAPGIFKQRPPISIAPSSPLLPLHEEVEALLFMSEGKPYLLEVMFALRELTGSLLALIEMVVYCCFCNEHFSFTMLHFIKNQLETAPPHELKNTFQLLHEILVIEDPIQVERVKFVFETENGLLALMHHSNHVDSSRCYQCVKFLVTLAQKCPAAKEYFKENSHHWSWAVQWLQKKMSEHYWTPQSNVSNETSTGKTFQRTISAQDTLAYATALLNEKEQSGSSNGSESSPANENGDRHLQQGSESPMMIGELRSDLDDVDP
Method in brief: as §1

USP25 = target: T2, USP25 (UniProt Q9UHP3)
T2 sequence (whole entry): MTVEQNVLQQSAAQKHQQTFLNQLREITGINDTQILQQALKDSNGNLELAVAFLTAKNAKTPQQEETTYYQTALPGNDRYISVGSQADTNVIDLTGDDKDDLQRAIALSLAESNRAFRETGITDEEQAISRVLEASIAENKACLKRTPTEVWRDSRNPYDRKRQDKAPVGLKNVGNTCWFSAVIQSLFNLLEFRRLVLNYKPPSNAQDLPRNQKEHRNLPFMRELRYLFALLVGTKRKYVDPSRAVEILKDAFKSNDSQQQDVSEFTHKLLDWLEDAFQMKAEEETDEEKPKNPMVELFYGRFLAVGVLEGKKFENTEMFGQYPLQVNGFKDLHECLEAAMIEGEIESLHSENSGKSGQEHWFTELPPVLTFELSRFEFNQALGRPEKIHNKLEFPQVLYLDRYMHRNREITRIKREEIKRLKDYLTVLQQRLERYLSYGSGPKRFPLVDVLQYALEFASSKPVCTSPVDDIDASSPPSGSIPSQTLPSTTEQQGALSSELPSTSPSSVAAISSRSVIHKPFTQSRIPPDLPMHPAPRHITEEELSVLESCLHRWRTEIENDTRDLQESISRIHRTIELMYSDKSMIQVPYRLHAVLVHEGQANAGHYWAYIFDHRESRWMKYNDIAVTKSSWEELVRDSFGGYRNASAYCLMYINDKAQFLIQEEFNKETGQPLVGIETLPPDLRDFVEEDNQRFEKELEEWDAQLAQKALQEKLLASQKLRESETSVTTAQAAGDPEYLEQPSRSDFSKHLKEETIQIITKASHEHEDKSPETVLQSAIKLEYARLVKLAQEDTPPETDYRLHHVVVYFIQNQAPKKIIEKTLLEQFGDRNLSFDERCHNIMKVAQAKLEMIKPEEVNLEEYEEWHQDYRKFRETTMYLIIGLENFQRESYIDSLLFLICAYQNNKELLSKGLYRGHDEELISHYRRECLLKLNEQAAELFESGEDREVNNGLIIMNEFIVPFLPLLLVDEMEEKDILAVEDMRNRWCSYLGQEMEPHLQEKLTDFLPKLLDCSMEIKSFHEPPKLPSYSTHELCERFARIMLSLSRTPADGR
Method in brief: as §1

USP28 = target: T3, USP28 (UniProt Q96RU2)
T3 sequence (whole entry): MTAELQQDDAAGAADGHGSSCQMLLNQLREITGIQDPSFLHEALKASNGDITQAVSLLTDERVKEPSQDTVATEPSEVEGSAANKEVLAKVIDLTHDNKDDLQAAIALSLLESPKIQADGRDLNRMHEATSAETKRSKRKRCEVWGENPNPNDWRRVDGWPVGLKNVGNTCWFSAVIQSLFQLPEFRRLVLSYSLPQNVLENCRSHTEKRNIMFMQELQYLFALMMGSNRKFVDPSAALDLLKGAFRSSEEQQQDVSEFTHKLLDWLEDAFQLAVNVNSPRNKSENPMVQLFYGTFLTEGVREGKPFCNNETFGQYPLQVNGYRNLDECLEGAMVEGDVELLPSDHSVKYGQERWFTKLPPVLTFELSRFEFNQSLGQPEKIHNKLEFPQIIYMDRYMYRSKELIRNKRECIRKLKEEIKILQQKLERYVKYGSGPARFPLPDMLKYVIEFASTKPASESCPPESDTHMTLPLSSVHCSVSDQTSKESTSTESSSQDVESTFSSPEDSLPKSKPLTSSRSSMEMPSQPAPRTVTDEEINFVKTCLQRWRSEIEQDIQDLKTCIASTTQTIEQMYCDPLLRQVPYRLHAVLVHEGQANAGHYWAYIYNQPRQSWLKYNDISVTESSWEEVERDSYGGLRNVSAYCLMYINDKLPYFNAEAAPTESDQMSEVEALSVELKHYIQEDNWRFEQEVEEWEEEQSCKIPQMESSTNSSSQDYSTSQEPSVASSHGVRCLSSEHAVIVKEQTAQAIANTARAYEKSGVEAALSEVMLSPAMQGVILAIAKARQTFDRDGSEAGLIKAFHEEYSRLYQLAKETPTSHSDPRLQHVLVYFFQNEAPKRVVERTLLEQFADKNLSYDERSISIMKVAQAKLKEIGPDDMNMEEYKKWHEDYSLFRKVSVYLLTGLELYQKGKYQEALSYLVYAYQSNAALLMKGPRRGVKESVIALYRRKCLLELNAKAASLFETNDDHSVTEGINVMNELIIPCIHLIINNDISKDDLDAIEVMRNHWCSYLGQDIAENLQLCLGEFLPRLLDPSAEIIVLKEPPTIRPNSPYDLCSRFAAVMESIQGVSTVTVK
Method in brief: as §1

## O=C(CCl)N1CCc2nc[nH]c2C1c1ccc(Cl)cc1 (stereo not given)
USP16
  log2 ratio of Biotin-Ahx-Ub-VS probe labelling: -0.287
USP19
  log2 ratio of Biotin-Ahx-Ub-VS probe labelling: -0.509
USP24
  log2 ratio of Biotin-Ahx-Ub-VS probe labelling: -1.47 (active)
USP25
  log2 ratio of Biotin-Ahx-Ub-VS probe labelling: -0.591
USP28
  log2 ratio of Biotin-Ahx-Ub-VS probe labelling: -0.738
